Among all 5,500 compounds or so, about 2,000 (36%) were called active. Not shown: some 18% with an inconclusive outcome. No stated cut-off is given here; in the data, active means normalized growth mostly below about 0.91 (no sharp cut-off); inconclusive means no clear call, values can overlap the other calls; inactive means mostly above about 0.92. The list shows a part of the results.
Assay: chemical genetic growth profiling, strain panel (AID 1159580);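 further: tested at 20 µM; growth read once vehicle control cultures reached saturation at 30 °C; 1 = growth at the plate median or of vehicle wells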
Conditions: growth OD

Measured: normalized growth

CC(NCCc1ccc(O)cc1)C(O)c1ccc(O)cc1 (centres undefined)
inactive: S. cerevisiae deletion strains, locus YJR043C, strain POL32, stronger effect = lower value 0.992 | S. cerevisiae deletion strains, locus YJR066W, strain TOR1, stronger effect = lower value 0.948 | S. cerevisiae deletion strains, locus YKL009W, strain mrt4, stronger effect = lower value 0.977 | S. cerevisiae deletion strains, locus YKL068W, stronger effect = lower value 0.985 | S. cerevisiae deletion strains, locus YKL085W, strain MDH1 (second series), stronger effect = lower value 0.984 | S. cerevisiae deletion strains, locus YKL085W, strain MDH1, stronger effect = lower value 0.984 | S. cerevisiae deletion strains, locus YKL160W, strain elf1, stronger effect = lower value 0.966 | S. cerevisiae deletion strains, locus YKL190W, strain CNB1, stronger effect = lower value 0.998 | S. cerevisiae deletion strains, locus YKR001C, strain vps1, stronger effect = lower value 0.987 | S. cerevisiae deletion strains, locus YKR026C, strain gcn3, stronger effect = lower value 0.985 | S. cerevisiae deletion strains, locus YKR091W, strain srl3, stronger effect = lower value 0.985 | S. cerevisiae deletion strains, locus YLL001W, strain dnm1, stronger effect = lower value 0.981 | S. cerevisiae deletion strains, locus YLL026W, stronger effect = lower value 0.999 | S. cerevisiae deletion strains, locus YLL041C, strain sdh2, stronger effect = lower value 0.983 | S. cerevisiae deletion strains, locus YLR027C, strain aat2, stronger effect = lower value 0.983 | S. cerevisiae deletion strains, locus YLR039C, strain RIC1, stronger effect = lower value 1.02 | S. cerevisiae deletion strains, locus YLR058C, strain SHM2, stronger effect = lower value 0.988 | S. cerevisiae deletion strains, locus YLR102C, strain apc9, stronger effect = lower value 0.98 | S. cerevisiae deletion strains, locus YLR113W, strain HOG1, stronger effect = lower value 1.01 | S. cerevisiae deletion strains, locus YLR221C, strain rsa3, stronger effect = lower value 1.03 | S. cerevisiae deletion strains, locus YLR258W, strain gsy2, stronger effect = lower value 0.954 | S. cerevisiae deletion strains, locus YLR262C, strain YPT6 (second series), stronger effect = lower value 0.993 | S. cerevisiae deletion strains, locus YLR262C, strain YPT6, stronger effect = lower value 0.977 | S. cerevisiae deletion strains, locus YLR268W, strain sec22, stronger effect = lower value 0.975 | S. cerevisiae deletion strains, locus YLR320W, strain mms22, stronger effect = lower value 0.987 | S. cerevisiae deletion strains, locus YLR330W, strain CHS5, stronger effect = lower value 0.987 | S. cerevisiae deletion strains, locus YLR342W, strain FKS1 (second series), stronger effect = lower value 0.984 | S. cerevisiae deletion strains, locus YLR342W, strain FKS1, stronger effect = lower value 0.974 | S. cerevisiae deletion strains, locus YLR357W, strain rsc2, stronger effect = lower value 0.916 | S. cerevisiae deletion strains, locus YLR370C, strain arc18, stronger effect = lower value 0.95 | S. cerevisiae deletion strains, locus YLR371W, strain rom2, stronger effect = lower value 0.975 | S. cerevisiae deletion strains, locus YLR384C, strain iki3, stronger effect = lower value 0.975 | S. cerevisiae deletion strains, locus YLR418C, strain cdc73, stronger effect = lower value 0.969 | S. cerevisiae deletion strains, locus YML016C, strain PPZ1, stronger effect = lower value 0.986 | S. cerevisiae deletion strains, locus YML032C, strain rad52, stronger effect = lower value 0.976 | S. cerevisiae deletion strains, locus YML120C, strain ndi1, stronger effect = lower value 1.02 | S. cerevisiae deletion strains, locus YML124C, strain tub3, stronger effect = lower value 0.99 | S. cerevisiae deletion strains, locus YMR058W, strain fet3, stronger effect = lower value 0.988 | S. cerevisiae deletion strains, locus YMR078C, strain ctf18, stronger effect = lower value 0.986 | S. cerevisiae deletion strains, locus YMR125W, strain sto1, stronger effect = lower value 0.98 | S. cerevisiae deletion strains, locus YMR129W, stronger effect = lower value 1.01 | S. cerevisiae deletion strains, locus YMR205C, strain PFK2, stronger effect = lower value 1 | S. cerevisiae deletion strains, locus YMR223W, strain ubp8, stronger effect = lower value 0.976 | S. cerevisiae deletion strains, locus YMR231W, strain pep5, stronger effect = lower value 0.997 | S. cerevisiae deletion strains, locus YMR307W, strain GAS1, stronger effect = lower value 0.891 | S. cerevisiae deletion strains, locus YNL067W, strain RPL9B, stronger effect = lower value 1.01 | S. cerevisiae deletion strains, locus YNL071W, strain lat1, stronger effect = lower value 0.993 | S. cerevisiae deletion strains, locus YNL128W, strain TEP1, stronger effect = lower value 0.962 | S. cerevisiae deletion strains, locus YNL183C, strain NPR1, stronger effect = lower value 0.959 | S. cerevisiae deletion strains, locus YNL209W, strain ssb2, stronger effect = lower value 0.961 | S. cerevisiae deletion strains, locus YNL233W, strain BNI4, stronger effect = lower value 1 | S. cerevisiae deletion strains, locus YNL248C, strain rpa49, stronger effect = lower value 0.921 | S. cerevisiae deletion strains, locus YNL250W, strain rad50, stronger effect = lower value 0.974 | S. cerevisiae deletion strains, locus YNL271C, strain bni1, stronger effect = lower value 0.973 | S. cerevisiae deletion strains, locus YNL298W, strain CLA4, stronger effect = lower value 0.981 | S. cerevisiae deletion strains, locus YNL307C, strain MCK1, stronger effect = lower value 0.987 | S. cerevisiae deletion strains, locus YNL322C, strain KRE1 (second series), stronger effect = lower value 0.985 | S. cerevisiae deletion strains, locus YNR049C, strain mso1, stronger effect = lower value 0.977 | S. cerevisiae deletion strains, locus YNR052C, strain pop2, stronger effect = lower value 0.985 | S. cerevisiae deletion strains, locus YOL006C, strain TOP1, stronger effect = lower value 1.02 | S. cerevisiae deletion strains, locus YOL012C, strain htz1 0.994 | S. cerevisiae deletion strains, locus YOL147C, strain pex11, stronger effect = lower value 0.983 | S. cerevisiae deletion strains, locus YOR001W, strain rrp6, stronger effect = lower value 1.03 | S. cerevisiae deletion strains, locus YOR061W, strain CKA2, stronger effect = lower value 0.984 | S. cerevisiae deletion strains, locus YOR069W, strain VPS5, stronger effect = lower value 0.99 | S. cerevisiae deletion strains, locus YOR070C, strain gyp1, stronger effect = lower value 0.976 | S. cerevisiae deletion strains, locus YOR080W, strain dia2, stronger effect = lower value 0.977 | S. cerevisiae deletion strains, locus YOR083W, strain WHI5, stronger effect = lower value 0.935 | S. cerevisiae deletion strains, locus YOR106W, strain vam3, stronger effect = lower value 0.99 | S. cerevisiae deletion strains, locus YOR136W, strain idh2, stronger effect = lower value 0.993 | S. cerevisiae deletion strains, locus YOR144C, strain elg1, stronger effect = lower value 0.987 | S. cerevisiae deletion strains, locus YOR184W, strain ser1, stronger effect = lower value 0.978 | S. cerevisiae deletion strains, locus YOR231W, strain MKK1, stronger effect = lower value 1 | S. cerevisiae deletion strains, locus YOR265W, strain rbl2, stronger effect = lower value 0.985 | S. cerevisiae deletion strains, locus YOR270C, strain vph1, stronger effect = lower value 1.01 | S. cerevisiae deletion strains, locus YOR290C, strain snf2, stronger effect = lower value 0.912 | S. cerevisiae deletion strains, locus YOR316C, strain cot1, stronger effect = lower value 0.984 | S. cerevisiae deletion strains, locus YPL051W, strain arl3, stronger effect = lower value 0.978 | S. cerevisiae deletion strains, locus YPL078C, strain atp4, stronger effect = lower value 0.946 | S. cerevisiae deletion strains, locus YPL106C, strain sse1, stronger effect = lower value 0.969 | S. cerevisiae deletion strains, locus YPL240C, strain hsp82, stronger effect = lower value 0.995 | S. cerevisiae deletion strains, locus YPL241C, strain CIN2, stronger effect = lower value 0.992 | S. cerevisiae deletion strains, locus YPL256C, strain CLN2, stronger effect = lower value 1.01 | S. cerevisiae deletion strains, locus YPR119W, strain clb2, stronger effect = lower value 0.986 | S. cerevisiae deletion strains, locus YPR141C, strain kar3, stronger effect = lower value 0.969 | S. cerevisiae deletion strains, locus YPR163C, strain tif3, stronger effect = lower value 0.982 | S. cerevisiae deletion strains, locus YPR167C, strain met16, stronger effect = lower value 0.972 | S. cerevisiae deletion strains, strain wtn01, stronger effect = lower value 0.976 | S. cerevisiae strains, strain wild type, stronger effect = lower value 0.989

Source: PubChem BioAssay AID1159580 (chemical genetic matrix, 2015)
